The panel holds about 79,000 compounds, 15% with a hit somewhere; the sample as a whole holds those more often. Calls of active or inactive are those of the source. No stated cut-off is given here; in the data, active means growth inhibition above about 70%; inactive means the rest.
Columns and labels:
[1] = NCI Yeast Anticancer Drug Screen. Data for the rad52 strain (AID 147);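 further: 0% = growth of vehicle-treated control cultures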; conditions: S. cerevisiae rad52 mutant growth inhibition, hits give high values
Procedure, shortened: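 Compounds are applied to a genetically defined yeast strain lacking normal DNA damage repair, and inhibition of growth is expressed relative to cultures given vehicle only.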

[2] = NCI Yeast Anticancer Drug Screen. Data for the wt1 strain (AID 149);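 further: 0% = growth of vehicle-treated wt1 cultures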; conditions: S. cerevisiae wt1 strain (SPY 50644) growth inhibition, hits give high values
Procedure, shortened: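 Each compound is tested on wt1 yeast and the loss of growth versus vehicle gives the inhibition value.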

[3] = NCI Yeast Anticancer Drug Screen. Data for the rad50EPP+ strain (AID 151);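 further: 0% = growth of vehicle-treated control cultures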; conditions: S. cerevisiae rad50 mutant strain, hits give high values
Procedure, shortened: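 Compounds were applied to the rad50EPP+ yeast strain, which bears a defined DNA repair alteration, and growth inhibition was determined relative to vehicle-treated cultures.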

[4] = NCI Yeast Anticancer Drug Screen. Data for the mgt1 strain (AID 153); conditions: S. cerevisiae mgt1 mutant growth inhibition, hits give high values
Procedure, shortened: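 Strain: mgt1 yeast, one of a set carrying defined DNA damage repair or cell cycle control alterations. Compound-treated growth compared with vehicle.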

[5] = NCI Yeast Anticancer Drug Screen. Data for the rad50 strain (AID 155);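 further: 0% = growth of vehicle-only cultures of the same strain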; conditions: S. cerevisiae rad50 strain growth inhibition, hits give high values
Procedure, shortened: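 Vehicle-treated cultures provide the reference for the growth inhibition reported for compound-exposed, repair-deficient yeast.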

[6] = NCI Yeast Anticancer Drug Screen. Data for the mec2-1 strain (AID 157); conditions: S. cerevisiae mec2-1 strain, hits give high values
Procedure, shortened: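 Strain: mec2-1 (DNA repair/cell cycle alteration). Compound exposure, then growth measured; inhibition expressed relative to vehicle.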

[7] = NCI Yeast Anticancer Drug Screen. Data for the rad14 strain (AID 159);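 further: 0% = growth of vehicle-treated control cultures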; conditions: S. cerevisiae rad14 strain growth inhibition, hits give high values
Procedure, shortened: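 Inhibition of growth is reported for a repair-deficient yeast mutant following compound treatment, calculated relative to cultures that received vehicle.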

[8] = NCI Yeast Anticancer Drug Screen. Data for the sgs1 mgt1 strain (AID 161);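 further: 0% = growth of cultures given vehicle only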; conditions: S. cerevisiae sgs1 mgt1 strain, hits give high values
Procedure, shortened: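 Test agents were incubated with a DNA-repair-mutant yeast strain. Growth was then read and compared against vehicle-treated controls.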

[9] = NCI Yeast Anticancer Drug Screen. Data for the CLN2oe strain (AID 163);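 further: 0% = growth of vehicle-only control cultures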; conditions: S. cerevisiae CLN2oe strain, hits give high values
Procedure, shortened: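 Growth of a genetically modified yeast strain is measured after compound exposure and compared with cultures given vehicle alone.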

[10] = NCI Yeast Anticancer Drug Screen. Data for the cln2 rad14 strain (AID 165);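 further: 0% = growth equal to vehicle treated cultures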; conditions: S. cerevisiae cln2 rad14 strain, hits give high values
Procedure, shortened: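 Compounds are applied to the cln2 rad14 yeast strain, and growth is then compared with that of vehicle-treated cultures to give inhibition.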

[11] = NCI Yeast Anticancer Drug Screen. Data for the bub3 strain (AID 167); conditions: S. cerevisiae bub3 mutant strain, hits give high values
Procedure, shortened: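 Mutant yeast screening strain plus compound; vehicle-treated cultures serve as the 0% inhibition reference.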

[12] = NCI Yeast Anticancer Drug Screen. Data for the wt2 strain (AID 169); conditions: S. cerevisiae wt2 strain growth inhibition, hits give high values
Procedure, shortened: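 This strain belongs to a panel of yeast strains with defined genetic alterations in DNA damage repair or cell cycle control. Compounds are applied, and growth inhibition is measured against vehicle-treated cultures.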

[13] = NCI Yeast Anticancer Drug Screen. Data for the sgs1 strain (AID 173);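 further: 0% = growth of vehicle-only control cultures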; conditions: S. cerevisiae sgs1 mutant, hits give high values
Procedure, shortened: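 Growth of a yeast strain bearing a defined genetic alteration is measured after compound treatment. Inhibition is expressed relative to vehicle-only controls.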

[14] = NCI Yeast Anticancer Drug Screen. Data for the mlh1 rad18 strain (AID 175); conditions: S. cerevisiae mlh1 rad18 strain growth inhibition, hits give high values
Procedure, shortened: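 Read-out is yeast growth inhibition, calculated against vehicle-only controls. The compound was applied to a strain engineered with DNA damage repair alterations.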

[15] = NCI Yeast Anticancer Drug Screen. Data for the rad18 strain (AID 177); conditions: S. cerevisiae rad18 mutant growth inhibition, hits give high values
Procedure, shortened: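 Growth of the mutant yeast strain after compound exposure, normalised to vehicle-only cultures.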

[16] = NCI Yeast Anticancer Drug Screen. Data for the mlh1 strain (AID 171);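 further: 0% = growth of vehicle-treated control cultures of the same strain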; conditions: S. cerevisiae mlh1 strain growth inhibition, hits give high values
Procedure, shortened: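 Growth of the mutant yeast strain after compound exposure, expressed as inhibition relative to vehicle-only controls.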

[17] = at 5.0 µM (retest, dose inferred, filed as 0.5)
[18] = at 50.0 µM (retest, dose inferred, filed as 5.0)

Measured: growth inhibition

CC(=O)O[C@H]1CC[C@@]2(C)C(=CC[C@@H]3C2CC[C@]2(C)C(=O)NC(=O)CC32)C1 (stereo partly drawn)
active: [4]; at 33.0 µM 76% | [4]; at 100.0 µM 70% | [8]; [18] 74% | [8]; at 50.0 µM 81.5% | [12]; at 33.0 µM 73% | [12]; at 100.0 µM 71% | [13]; at 11.0 µM 70% | [13]; at 33.0 µM 86% | [13]; at 100.0 µM 79%
inactive: [1]; at 1.2 µM -33% | [1]; at 3.7 µM -35% | [1]; at 11.0 µM -42% | [1]; at 33.0 µM -29% | [1]; at 100.0 µM -41% | [2]; at 1.2 µM -17% | [2]; at 3.7 µM -7% | [2]; at 11.0 µM -21% | [2]; at 33.0 µM -17% | [2]; at 100.0 µM -21% | [3]; at 1.2 µM -8% | [3]; at 3.7 µM 0% | [3]; at 11.0 µM 25% | [3]; at 33.0 µM 54% | [3]; at 100.0 µM 27% | [4]; at 1.2 µM -28% | [4]; at 3.7 µM -19% | [4]; at 11.0 µM 56% | [5]; at 1.2 µM -31% | [5]; at 3.7 µM -29% | [5]; [17] -21% | [5]; at 11.0 µM -20% | [5]; at 33.0 µM -25% | [5]; [18] -29% | [5]; at 50.0 µM 12.4% | [5]; at 100.0 µM -28% | [6]; at 1.2 µM -21% | [6]; at 3.7 µM -15% | [6]; [17] -44% | [6]; at 11.0 µM -13% | [6]; at 33.0 µM -43% | [6]; [18] -6% | [6]; at 50.0 µM -12.2% | [6]; at 100.0 µM -23% | [7]; at 1.2 µM -29% | [7]; at 3.7 µM -27% | [7]; at 11.0 µM -26% | [7]; at 33.0 µM -11% | [7]; at 100.0 µM -41% | [8]; [17] 21% | [9]; at 1.2 µM 2% | [9]; at 3.7 µM -4% | [9]; at 11.0 µM -16% | [9]; at 33.0 µM -13% | [9]; at 100.0 µM -23% | [10]; [17] -6% | [10]; [18] 13% | [10]; at 50.0 µM 29.5% | [11]; at 1.2 µM -14% | [11]; at 3.7 µM -29% | [11]; [17] 1% | [11]; at 11.0 µM -22% | [11]; at 33.0 µM -20% | [11]; [18] 46% | [11]; at 50.0 µM 9.95% | [11]; at 100.0 µM -31% | [12]; at 1.2 µM 8% | [12]; at 3.7 µM 19% | [12]; at 11.0 µM 46% | [13]; at 1.2 µM 16% | [13]; at 3.7 µM 40% | [14]; [17] -17% | [14]; [18] 3% | [14]; at 50.0 µM -0.8% | [15]; at 1.2 µM -1% | [15]; at 3.7 µM 0% | [15]; at 11.0 µM 1% | [15]; at 33.0 µM 4% | [15]; at 100.0 µM 0%

CC(C)C(c1ccccc1)c1ccccc1
inactive: [1]; at 1.2 µM 4% | [1]; at 3.7 µM 9% | [1]; at 11.0 µM 9% | [1]; at 33.0 µM 8% | [2]; at 1.2 µM -1% | [2]; at 3.7 µM -1% | [2]; at 11.0 µM 0% | [2]; at 33.0 µM -2% | [2]; at 100.0 µM 49% | [3]; at 1.2 µM 3% | [3]; at 3.7 µM 6% | [3]; at 11.0 µM 14% | [3]; at 33.0 µM 43% | [4]; at 1.2 µM 0% | [4]; at 3.7 µM 0% | [4]; at 11.0 µM -1% | [4]; at 33.0 µM -6% | [4]; at 100.0 µM 55% | [5]; at 1.2 µM 1% | [5]; at 3.7 µM 18% | [5]; [17] -144% | [5]; at 11.0 µM 9% | [5]; at 33.0 µM 10% | [5]; at 50.0 µM 10% | [6]; at 1.2 µM 2% | [6]; at 3.7 µM 3% | [6]; [17] -50% | [6]; at 11.0 µM -10% | [6]; at 33.0 µM 1% | [6]; [18] -32% | [6]; at 50.0 µM 49.4% | [7]; at 1.2 µM -1% | [7]; at 3.7 µM -5% | [7]; at 11.0 µM 2% | [7]; at 33.0 µM 7% | [8]; [17] -54% | [8]; [18] -37% | [8]; at 50.0 µM 52.2% | [9]; at 1.2 µM -5% | [9]; at 3.7 µM -1% | [9]; at 11.0 µM 2% | [9]; at 33.0 µM 1% | [9]; at 100.0 µM 69% | [11]; at 1.2 µM -6% | [11]; at 3.7 µM 1% | [11]; [17] -67% | [11]; at 11.0 µM -4% | [11]; at 33.0 µM -4% | [11]; [18] 44% | [11]; at 50.0 µM -0.75% | [11]; at 100.0 µM 66% | [12]; at 1.2 µM -2% | [12]; at 3.7 µM -2% | [12]; at 11.0 µM -1% | [12]; at 33.0 µM 1% | [12]; at 100.0 µM 56% | [16]; at 1.2 µM 3% | [16]; at 3.7 µM 0% | [16]; at 11.0 µM 0% | [16]; at 33.0 µM 2% | [16]; at 100.0 µM 60% | [13]; at 1.2 µM -1% | [13]; at 3.7 µM -3% | [13]; at 11.0 µM -3% | [13]; at 33.0 µM -3% | [14]; [17] -113% | [14]; [18] -101% | [14]; at 50.0 µM 29.2% | [15]; at 1.2 µM 3% | [15]; at 3.7 µM -1% | [15]; at 11.0 µM 3% | [15]; at 33.0 µM 3% | [15]; at 100.0 µM 59%
active: [1]; at 100.0 µM 77% | [3]; at 100.0 µM 93% | [5]; [18] 70% | [5]; at 100.0 µM 93% | [6]; at 100.0 µM 99% | [7]; at 100.0 µM 70% | [13]; at 100.0 µM 99%

Reference: PubChem BioAssay (NCI)
